Assay results taken from PubChem BioAssay (Tox21).
Inconclusive results are not listed. Active and inactive are the calls of the source. Unless noted, the call rests on the fitted dose curve; in most records, active means well fitted curve in the direction sought with a large enough effect in the repeat runs; inconclusive means weak or mixed curves; inactive means no such curve, though single readings can be large; an effect the other way counts as inactive or inconclusive.

How the values were obtained:
[1] = qHTS assay to identify small molecule antagonists of the estrogen receptor alpha (ER-alpha) signaling pathway using the BG1 cell line in the presence of 0.1 nM 17-beta-estradiol - cell viability counter screen (AID 1259241); further: nearly all actives have a fitted effect of over 40% in size
How it was run: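 Viability in VM7Luc4E2 cells after 22 hr compound exposure under 0.1 nM 17beta-estradiol stimulation, by CellTiter-Fluor.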

[2] = qHTS assay to identify small molecule antagonists of the androgen receptor (AR) signaling pathway using the MDA cell line in the presence of 0.5 nM R1881 - cell viability counter screen (AID 1259242); further: nearly all actives have a fitted effect of over 45% in size
How it was run: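 Live-cell protease activity was measured by CellTiter-Fluor fluorescence after 30 min. Before that, MDA-kb2 MMTV-luciferase cells had 16 hr at 37C without CO2, exposed to test compounds and 0.5 nM R1881 final.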

[3] = target: Estrogen receptor (Homo sapiens) (UniProt P03372); experiment: qHTS assay to identify small molecule antagonists of the estrogen receptor alpha (ER-alpha) signaling pathway using the BG1 cell line in the presence of 0.1 nM 17-beta-estradiol (AID 1259244); further: nearly all actives have a fitted effect of over 50% in size
Sequence of Estrogen receptor (Homo sapiens) (P03372 whole entry, looked up): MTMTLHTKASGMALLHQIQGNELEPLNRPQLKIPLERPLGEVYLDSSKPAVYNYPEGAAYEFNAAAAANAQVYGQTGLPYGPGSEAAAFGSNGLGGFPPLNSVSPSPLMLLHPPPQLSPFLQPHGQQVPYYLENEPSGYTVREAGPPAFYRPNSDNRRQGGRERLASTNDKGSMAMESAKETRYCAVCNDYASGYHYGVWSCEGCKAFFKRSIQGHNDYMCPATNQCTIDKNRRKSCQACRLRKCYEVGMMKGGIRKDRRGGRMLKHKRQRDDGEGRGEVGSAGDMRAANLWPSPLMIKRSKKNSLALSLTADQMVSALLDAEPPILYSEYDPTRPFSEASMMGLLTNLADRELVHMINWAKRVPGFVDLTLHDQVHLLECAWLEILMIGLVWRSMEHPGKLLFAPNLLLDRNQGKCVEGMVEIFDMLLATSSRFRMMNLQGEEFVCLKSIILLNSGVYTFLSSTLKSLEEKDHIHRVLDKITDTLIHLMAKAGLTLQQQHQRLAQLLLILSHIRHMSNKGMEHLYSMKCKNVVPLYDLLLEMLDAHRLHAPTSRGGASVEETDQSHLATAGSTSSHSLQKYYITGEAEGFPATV
How it was run: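 Luciferase luminescence (ONE-Glo, 30 min at room temperature) was read after 22 hr at 37C exposure to compounds plus 17beta-estradiol at 0.1 nM final. Cells were VM7Luc4E2 with endogenous ER-alpha and an ERE-driven luciferase, pre-cultured 5 days in hormone-depleted medium.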

[4] = qHTS assay to identify small molecule phospholipidosis (PLD) inducers (AID 1259344; active means well fitted curve in the direction sought with a large enough effect; an effect the other way counts as inactive or inconclusive)
How it was run: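 Phospholipid accumulation was scored by imaging: fixed, Hoechst-counterstained HepG2 cells stained with LipidTOX Red after 24 h compound exposure at 37 C. Read-outs were pit count and pit intensity per well or per cell, with amiodarone and DMSO controls.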

[5] = qHTS assay to identify small molecule HDAC inhibitors (AID 1259364); further: top concentration of the series differs between compounds; nearly all actives have a fitted effect of over 45% in size
How it was run: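 Luminescence read after 30 min room-temperature HDAC-Glo incubation measures cellular class I/II HDAC activity. Compounds were applied for 2 hr at 37 C to HCT-116 wild-type cells seeded the day before.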

[6] = qHTS assay to identify small molecule HDAC inhibitors - cell viability counter screen (AID 1259365); further: series mostly up to about 92 µM; nearly all actives have a fitted effect of over 50% in size
How it was run: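 Cytotoxicity was gauged in wild-type HCT-116 cells after a brief 2hr treatment with DMSO-dissolved compounds at 37C and 5% CO2, using CellTiter-Glo luminescence developed for 30min at room temperature.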

[7] = qHTS assay to identify small molecule agonists of the sonic hedgehog signaling (Shh) pathway - cell viability counter screen (AID 1259366); further: nearly all actives have a fitted effect of over 50% in size
How it was run: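 Stable Gli1-Luc NIH/3T3 clone, 2,000 cells/well. Compound exposure 24hr at 37C. Read-out: CellTiter-Fluor fluorescence.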

[8] = qHTS assay to identify small molecule antagonists of the sonic hedgehog signaling (Shh) pathway - cell viability counter screen (AID 1259367); further: nearly all actives have a fitted effect of over 55% in size
How it was run: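 Viability was read by CellTiter-Fluor fluorescence in the same wells, reagent added 23 hr into compound treatment and incubated 1 hr at 37C. The 3T3 Gli1-Luc reporter cells (2,000/well) received conditioned medium after compound and ran 24 hr.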

[9] = qHTS assay to identify small molecule agonists of the sonic hedgehog signaling (Shh) pathway (AID 1259368; calls by dose curve;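 further: NIH/3T3-derived 3T3Gli1-Luc cells carrying a stable Gli1-driven firefly luciferase reporter; series mostly up to about 92 µM; nearly all actives have a fitted effect of over 15% in size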)
How it was run: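 Luminescence was read after 30 min at room temperature with luciferase reagent. Before that, 3T3Gli1-Luc cells (NIH/3T3 clone, stable Gli1-Luc reporter; 2,000/well) were exposed to compounds for 24 hr at 37C, 5% CO2, compounds being added 4 hr post-plating.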

[10] = target: Androgen receptor (Homo sapiens) (UniProt P10275); experiment: qHTS assay to identify small molecule antagonists of the androgen receptor (AR) signaling pathway using the MDA cell line in the presence of 0.5 nM R1881 (AID 1259243); further: nearly all actives have a fitted effect of over 50% in size; further: potency means the concentration at half of the fitted maximal effect
Sequence of Androgen receptor (Homo sapiens) (P10275 whole entry, looked up): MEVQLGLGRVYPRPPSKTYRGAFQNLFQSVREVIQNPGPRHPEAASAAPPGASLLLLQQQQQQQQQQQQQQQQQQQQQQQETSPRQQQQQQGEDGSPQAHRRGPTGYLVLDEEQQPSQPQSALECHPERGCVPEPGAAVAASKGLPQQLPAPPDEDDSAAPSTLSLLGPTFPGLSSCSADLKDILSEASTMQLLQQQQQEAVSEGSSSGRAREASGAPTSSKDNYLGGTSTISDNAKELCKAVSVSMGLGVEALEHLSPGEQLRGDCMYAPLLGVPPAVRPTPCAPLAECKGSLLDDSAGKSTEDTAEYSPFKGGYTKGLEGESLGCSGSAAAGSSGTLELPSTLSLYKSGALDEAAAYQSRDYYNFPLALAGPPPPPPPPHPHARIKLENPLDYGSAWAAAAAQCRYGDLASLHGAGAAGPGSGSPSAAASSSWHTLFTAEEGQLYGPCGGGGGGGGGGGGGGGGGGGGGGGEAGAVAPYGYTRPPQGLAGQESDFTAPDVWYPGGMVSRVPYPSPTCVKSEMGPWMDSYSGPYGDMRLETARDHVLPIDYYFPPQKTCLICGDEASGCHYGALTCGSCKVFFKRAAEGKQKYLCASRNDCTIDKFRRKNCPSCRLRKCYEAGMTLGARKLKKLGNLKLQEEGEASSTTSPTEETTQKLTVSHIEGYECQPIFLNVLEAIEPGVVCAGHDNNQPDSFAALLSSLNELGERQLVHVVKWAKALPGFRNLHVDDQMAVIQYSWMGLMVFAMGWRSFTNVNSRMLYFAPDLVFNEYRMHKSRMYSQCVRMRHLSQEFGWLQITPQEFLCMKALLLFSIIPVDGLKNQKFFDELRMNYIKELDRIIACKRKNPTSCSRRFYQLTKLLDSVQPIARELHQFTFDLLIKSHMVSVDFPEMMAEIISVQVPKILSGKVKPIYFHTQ
How it was run: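 Luminescent reporter readout (ONE-Glo, 30 min, room temperature) after 16 hr co-treatment of MDA-kb2 cells with test compounds and 0.5 nM R1881 final, at 37C without CO2. The MMTV-driven luciferase responds to both AR and GR.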
On the % scale 0 is the no-effect control and ±100 the full control effect.

CCC(C(=O)NC(=O)NC(C)=O)c1ccccc1 (configuration not stated)
inactive: outcome [1] | outcome [2] | outcome [3] | PLD induction [4] -2.71% [at 7.66 µM] | Potency [5] | outcome [6] | Potency [7] | Potency [8] | outcome [9]

Cc1ccc(C(=O)Nc2ccc(S(=O)(=O)O)c3cc(S(=O)(=O)O)cc(S(=O)(=O)O)c23)cc1NC(=O)c1cccc(NC(=O)Nc2cccc(C(=O)Nc3cc(C(=O)Nc4ccc(S(=O)(=O)O)c5cc(S(=O)(=O)O)cc(S(=O)(=O)O)c45)ccc3C)c2)c1
inactive: outcome [1] | outcome [2] | outcome [3] | outcome [4] | Potency [5] | outcome [6] | Potency [7] | Potency [8] | outcome [9]

N[C@@H](CCC(=O)O)C(=O)O
inactive: outcome [1] | outcome [2] | outcome [3] | outcome [4] | Potency [5] | outcome [6] | Potency [7] | Potency [8] | outcome [9]

CC[C@H]1OC(=O)[C@H](C)[C@@H](O[C@H]2C[C@@](C)(OC)[C@@H](O)[C@H](C)O2)[C@H](C)[C@@H](O[C@@H]2O[C@H](C)C[C@H](N(C)C)[C@H]2O)[C@](C)(OC)C[C@@H](C)C(=O)[C@H](C)[C@@H](O)[C@]1(C)O
inactive: outcome [1] | outcome [2] | outcome [3] | outcome [4] | Potency [5] | outcome [6] | Potency [8] | outcome [9]

Cc1ccnc(NS(=O)(=O)c2ccc(N)cc2)n1
inactive: outcome [1] | outcome [2] | outcome [3] | outcome [4] | Potency [5] | outcome [6] | Potency [7] | Potency [8] | outcome [9]

CC1=NS(=O)(=O)c2cc(Cl)ccc2N1
inactive: outcome [1] | outcome [2] | outcome [3] | outcome [4] | Potency [5] | outcome [6] | Potency [7] | Potency [8] | outcome [9]

Nc1ccn([C@@H]2O[C@H](CO)[C@@H](O)C2(F)F)c(=O)n1
inactive: outcome [1] | outcome [2] | outcome [3] | outcome [4] | Potency [5] | outcome [6] | Potency [7] | Potency [8] | outcome [9]

CO[C@@]1(NC(=O)C(C(=O)O)c2ccc(O)cc2)C(=O)N2C(C(=O)O)=C(CSc3nnnn3C)CO[C@@H]21 (some centres not stated)
inactive: outcome [1] | outcome [2] | outcome [3] | outcome [4] | Potency [5] | outcome [6] | Potency [7] | Potency [8] | outcome [9]

Cc1coc2ccccc2c1=O
inactive: outcome [1] | outcome [2] | Potency [10] | Potency [5] | outcome [6] | Potency [7] | Potency [8] | outcome [9]

C[N+](C)(C)CCCCCCCCCC[N+](C)(C)C
inactive: outcome [1] | outcome [2] | outcome [3] | outcome [4] | Potency [5] | outcome [6] | Potency [7] | Potency [8] | outcome [9]

CO/N=C(\C(=O)N[C@@H]1C(=O)N2C(C(=O)O)=C(CSc3nc(=O)c(O)nn3C)CS[C@H]12)c1csc(N)n1
inactive: outcome [1] | outcome [2] | outcome [3] | outcome [4] | Potency [5] | outcome [6] | Potency [7] | Potency [8] | outcome [9]

CN1[C@@H]2CC[C@H]1CC(OC(=O)C(O)c1ccccc1)C2 (some centres not stated)
inactive: outcome [1] | outcome [2] | outcome [3] | outcome [4] | Potency [5] | outcome [6] | Potency [7] | Potency [8] | outcome [9]

CCOC(=O)c1cnc2c(cnn2CC)c1NN=C(C)C
inactive: outcome [1] | outcome [2] | outcome [3] | outcome [4] | Potency [5] | outcome [6] | Potency [7] | Potency [8] | outcome [9]

Cc1cccc(C)c1NC(=O)CC12CCCN1CCC2
inactive: outcome [1] | outcome [2] | outcome [3] | outcome [4] | Potency [5] | Potency [7] | Potency [8] | outcome [9]

CNC(=O)Nc1ccc(Cl)c(Cl)c1
inactive: outcome [1] | outcome [2] | outcome [6] | Potency [7] | Potency [8] | outcome [9]
active: Potency [10] 30.6 µM

O=C(O)c1cn(C2CC2)c2cc(N3CCNCC3)c(F)cc2c1=O
inactive: outcome [1] | outcome [2] | outcome [3] | outcome [4] | Potency [5] | outcome [6] | Potency [7] | Potency [8] | outcome [9]

O=C(CO)[C@@H](O)[C@H](O)[C@@H](O)CO
inactive: outcome [1] | outcome [2] | outcome [3] | outcome [4] | Potency [5] | outcome [6] | Potency [7] | Potency [8] | outcome [9]

C[C@@H]1C[C@H]2[C@@H]3C[C@H](F)C4=CC(=O)C(Cl)=C[C@]4(C)[C@@]3(F)[C@@H](O)C[C@]2(C)[C@@]1(O)C(=O)CO
inactive: outcome [1] | outcome [2] | outcome [3] | outcome [4] | Potency [5] | outcome [6] | Potency [7] | Potency [8] | outcome [9]

CC(=O)Oc1cccc(C)c1
inactive: outcome [1] | outcome [2] | outcome [3] | outcome [4] | Potency [5] | outcome [6] | Potency [7] | Potency [8] | outcome [9]

C[N+]1(C)[C@@H]2CC(OC(=O)[C@H](CO)c3ccccc3)C[C@H]1[C@@H]1O[C@@H]12 (some centres not stated)
inactive: outcome [1] | outcome [2] | outcome [3] | outcome [4] | Potency [5] | outcome [6] | Potency [7] | Potency [8] | outcome [9]

CN(C)C(=O)Oc1ccc[n+](C)c1
inactive: outcome [1] | outcome [2] | outcome [3] | outcome [4] | Potency [5] | outcome [6] | Potency [7] | Potency [8] | outcome [9]

CCCCCCCCCCOc1cc2c(=O)c(C(=O)OCC)c[nH]c2cc1OCC
inactive: activity change, negative = cytotoxicity [1] 4.33% [at 8.39 µM] | viability change, negative = cytotoxic [2] 2.82% [at 8.39 µM] | activity change, negative = inhibition [3] -1.66% [at 8.39 µM] | outcome [4] | activity change, negative = inhibition [5] 0.14% [at 8.39 µM] | activity change, negative = cytotoxicity [6] 9.44% [at 8.39 µM] | viability change, negative = cytotoxic [7] 2.95% [at 8.39 µM] | viability change, negative = cytotoxic [8] 5.79% [at 8.39 µM] | activity change [9] -0.042% [at 8.39 µM]

CC(C)(C)C(=O)Oc1ccc(S(=O)(=O)Nc2ccccc2C(=O)NCC(=O)O)cc1
inactive: outcome [1] | outcome [2] | outcome [3] | outcome [4] | Potency [5] | Potency [7] | Potency [8] | outcome [9]

CC(=O)NC(=O)c1ccccc1O
inactive: outcome [1] | outcome [2] | outcome [3] | outcome [4] | Potency [5] | outcome [6] | Potency [7] | Potency [8] | outcome [9]

CCN(Cc1ccccc1)c1ccccc1
active: Potency [10] 53.8 µM
inactive: outcome [1] | outcome [2] | Potency [5] | outcome [6] | Potency [8] | outcome [9]
